# Reference: PubChem BioAssay (EPA / NIEHS)
# The source holds several records for some structures; these can differ, active in one and inactive in another. Active and inactive are the calls of the source. Rule for the calls: active = hit-call score of the fitted dose curve at least 0.9, where 1 is the maximum; inactive = score below 0.9.
# Read-out: Vascular endothelial growth factor receptor 2 (Homo sapiens) (UniProt P35968)
# Test: BSK_4H_VEGFRII: BioMAP Diversity Plus: 4H Assay for Vascular endothelial growth factor receptor 2 (VEGFR2) Biomarker Activity (AID 2283031)
# Details: primary human endothelial cells (HUVEC); actives raise or lower the signal
# Experimental: BSK_4H is a cell-based, multiplexed-readout assay that uses umbilical vein endothelium, a human vascular primary cell, with measurements taken at 24 hours after chemical dosing in a 96-well plate.BSK_4H_VEGFRII is an assay component measured in the BSK_4H assay. It measures VEGFRII antibody related to regulation of gene expression using ELISA technology.Data from the assay component BSK_4H_VEGFRII was analyzed into 1 assay endpoint. This assay endpoint, BSK_4H_VEGFRII, was analyzed with bidirectional fitting relative to DMSO as the negative control and baseline of activity. Using a type of binding reporter, gain or loss-of-signal activity can be used to understand changes in the signaling as they relate to the gene KDR. Furthermore, this assay endpoint can be referred to as a primary readout, because this assay has produced multiple assay endpoints where this one serves a signaling function. To generalize the intended target to other relatable targets, this assay endpoint is annotated to the kinase intended target family, where the subfamily is receptor tyrosine kinase.
# The levels of cell surface (or secreted, indicated by the prefix "s") biomarker endpoints were measured by ELISA. Overt cytotoxicity to cells in confluent adherent cultures (all systems other than the BT system) was assessed by measuring total protein levels using sulforhodamine B (SRB) staining in parallel cultures at the time of biomarker measurements, indicated as SRB endpoints. For proliferation assays for adherent cell types, individual cell types are cultured at sub-confluence and relative cell numbers quantified by SRB staining at time points optimized for each system (48 h: 3C and CASM3C systems; 72 h: BT and HDF3CGF systems; 96 h: SAg system). SRB was performed by staining cells with 0.1% SRB after fixation with 10% TCA and reading wells at 560 nm.Viability and proliferation of PBMC (T cells) was quantified by Alamar Blue reduction for the SAg and BT systems. For PBMC viability (referred to as PBMC Cytotoxicity within the assay endpoint names), cells were plated (75,000/well in a 96-well plate) and then chemical samples added for 1 h before addition of activators, SEB and TSST-1 (20 ng/mL final concentration each). Cells were incubated for 90 h. Then, Alamar Blue (20 uL/well) (Invitrogen, Cat DAL1100) was added for 6 h, and the plates were read with a fluorescence microplate reader at 546/580 nm (excitation/emission). For PBMC proliferation, cells were plated and activated as above but incubated for only 16 h prior to addition of Alamar Blue. Plates were read after 6 h.
Compound,outcome,AC50
CC(C)(C)c1ccccc1OP(=O)(Oc1ccccc1)Oc1ccccc1,inactive,
C=CC(=O)OCC(CC)(COC(=O)C=C)COC(=O)C=C,,5.14 µM (active)
ClC1=C(Cl)C2(Cl)C3C(Cl)C(Cl)CC3C1(Cl)C2(Cl)Cl (stereo not given),,30.3 µM (active)
CC(C)Nc1ccc(Nc2ccccc2)cc1,,8.12 µM (active)
CCCCOCCOP(=O)(OCCOCCCC)OCCOCCCC,inactive,
CC(Cc1ccc(OCC(=O)O)cc1)NCC(O)c1csc(C(F)(F)F)n1 (stereo not given),inactive,
O=C(O)C(F)(F)OC(F)(F)C(F)(F)OC(F)(F)C(=O)O,inactive,
CC(C)(C)OOC(C)(C)C,inactive,
Nc1cc2c3c(c1)C(c1ccccc1)=N[C@@H](NC(=O)c1cccnc1)C(=O)N3CC2,inactive,
CCOS(=O)(=O)OCC,inactive,
COP(N)(=S)OC,inactive,
OCC(F)(F)OC(F)(F)C(F)(F)OC(F)(F)C(F)(F)OC(F)(F)CO,inactive,
OCC(F)(F)OC(F)(F)C(F)(F)OC(F)(F)C(F)(F)OC(F)(F)F,inactive,42.9 µM (active)
N#Cc1cc([N+](=O)[O-])ccc1N,inactive,
O=S1(=O)OCC2C(CO1)C1(Cl)C(Cl)=C(Cl)C2(Cl)C1(Cl)Cl (stereo not given),inactive,
O=C(O)C(F)(OC(F)(F)C(F)(F)C(F)(F)F)C(F)(F)F (stereo not given),inactive,
CCOP(=S)(OCC)SCn1nnc2ccccc2c1=O,inactive,
CCCCC(CC)COP(=O)(Oc1ccccc1)Oc1ccccc1 (stereo not given),,10.4 µM (active)
CCC(C)(C)c1ccc(O)cc1,inactive,
Nc1ccc(Cl)cc1,inactive,

Compound,outcome,AC50
c1cc2c3c(cccc3c1)CC2,inactive,
Nc1ccc2ccccc2c1,inactive,
[N-]=[N+]=[N-],inactive,
Cc1ccc2c(c1N)C(=O)c1ccccc1C2=O,inactive,
c1nc[nH]n1,inactive,
O=[N+]([O-])c1ccc(Cl)c(Cl)c1,inactive,
C=CC(=O)OCC(F)(F)C(F)F,inactive,
c1ccc2c(c1)Nc1ccccc1S2,inactive,
CC(O)C(F)(F)C(F)(F)F (stereo not given),inactive,
O=P(OCC(Br)CBr)(OCC(Br)CBr)OCC(Br)CBr (stereo not given),inactive,
c1ccc2c(c1)sc1ccccc12,inactive,
Cc1c([N+](=O)[O-])cc2c(c1[N+](=O)[O-])C(C)(C)CC2(C)C,inactive,
Cc1ccc([N+](=O)[O-])cc1C,inactive,
CSC(C)(C)C=NO,inactive,
ClC(Cl)(Cl)c1ccccc1,inactive,
O=c1ssc(Cl)c1Cl,inactive,
CCCCCCCc1ccc(O)cc1,inactive,
CC(Cl)CN(C)C (stereo not given),inactive,
CCOP(=S)(Oc1ccc([N+](=O)[O-])cc1)c1ccccc1 (stereo not given),inactive,
